The text below walks through data of PubChem BioAssay (NCI).

Structures are written as SMILES. Compounds without any hit were thinned out: in the full panel of roughly 83,000, 20% have a hit.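 Cells were grown in 96-well plates and exposed to the test compound at a single concentration for 48 hours; results are reported as percent growth, with values below 10 considered active.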 Activity calls are given as the source filed them.

The experiment has as its system LOX IMVI melanoma. The experiment is described as follows: NCI-60 one-dose screen, 48 h (100 = growth as untreated, 0 = no growth, -100 = all killed). The following applies: 10 µM. As to the method: Growth inhibition of the LOX IMVI human tumor cell line is measured as a screen for anti-cancer activity. Cells are grown in 96 well plates and exposed to the test compound for 48 hours. Compounds are tested at a single concentration, which is 10^-5 M for most compounds. The reported endpoint is percent growth (GI% or GIPRCNT), where numbers from 0 - 100% represent growth inhibition, and numbers from -100% - 0 represent cell death. For example, a value of 40 represents 60% growth inhibition. A value of 0 means no net growth occurred over the course of the experiment. A value of -40 indicates 40% of cells at the beginning of the experiment died by the end of the experiment. A value of -100 means all cells are dead at the end of the experiment.
NCI-60 Human Tumor Cell Lines Screen was performed using the standard one-dose NCI protocol, which is described in more detail at https://dtp.cancer.gov/discovery_development/nci-60/default.htm.
Compounds with GIPRCNT values below 10 were considered active. Activity score was based on GIPRCNT using the following formula: […]
Score is 0 for GIPRCNT values of 100 or above, 50 for GIPRCNT values of 0, and 100 for GIPRCNT values of -100.
For `O=C(N/N=c1/ccoc2cccnc12)N1CCN(c2ncccn2)CC1`, the growth is 18.1% (inactive).

Take `CCOc1nc(-c2ccccc2)cc2c(O)c(C(=O)NCCCO)[nH]c(=O)c12`: the growth was 108% (inactive).

As to `COc1cc(CSc2nc3ccc(Cl)cc3c(=O)n2-c2ccccc2)cc(OC)c1OC`, the growth is 79.3% (inactive). `COc1ccc2oc(=O)cc(C3c4ccc([nH]4)C(c4cc(=O)oc5ccc(OC)cc45)c4ccc([nH]4)C(c4cc(=O)oc5ccc(OC)cc45)c4ccc([nH]4)C(c4cc(=O)oc5ccc(OC)cc45)c4ccc3[nH]4)c2c1` (stereo not given): the growth was -60.4% (active). For `CCCCCC(=O)N1c2ccccc2NC2=C(C(=O)CC(c3ccc(OC)c(OC)c3)C2)C1c1ccc(C(F)(F)F)cc1` (stereo not given), the growth was 60.8% (inactive). Turning to `Oc1[nH]c2ccccc2c1/C=c1/cc2c(c(-c3ccc(C(F)(F)F)cc3)n1)=Nc1ccccc1-2`, the growth was 60.5% (inactive). Next, `COc1cc(Cn2c(-c3ccccc3)c(Cl)c3c2-c2oncc2CC3)cc(OC)c1`: 73.8% (inactive); `C=CCn1ccc(=O)nc1SC`: 99.7% (inactive). Consider `CCOC(=O)C(CCC1=NC(C)(C)CC(C)O1)C(=O)OCC` (stereo not given), for which the growth is 90.1% (inactive). Turning to `Cc1cc(Cl)ccc1Nc1nc(C(F)(F)F)ccc1C(=O)N/N=C/c1ccccc1Cl`, the growth is 20.1% (inactive). As to `Nc1ccc2c(c1)Cc1cc(N)c(Cl)cc1-2`, the growth was 104% (inactive). Regarding `CCc1cc2n(n1)-c1ncc(C(=O)OC)cc1Oc1ccccc1-2`, the growth was 96.8% (inactive).

With `COc1ccccc1S(=O)(=O)Nc1ccc2c(c1)CN(C)C(=O)N2`, the growth was 29.1% (inactive). The figure for `N=C(N)c1ccc(-c2ccc(-c3ccccc3)s2)cc1F` is -81.4% (active); for `COc1cc(OC)cc(-c2ccc(-c3ccc(C(=N)N)cn3)o2)c1` it is -89.5% (active); for `O=C(Nc1ccc(Oc2ccc(Nc3nc4ccccc4s3)cc2)cc1)Nc1ccc(Cl)c(Cl)c1` it is 26.2% (inactive).

With `COc1ccc(-c2cc(/C=C/C(=O)c3ccc(N)cc3)[nH]n2)cc1OC`, the growth was -45.5% (active). The figure for `CCN(CC)CCOC(=O)c1ccc(NC(=O)Nc2cccc(Cl)c2)cc1` is 94.6% (inactive); for `O=C(Nc1cccc(Cl)c1)Nc1cc2ncncc2cc1OCc1cccc(F)c1` it is 21.4% (inactive); for `Cc1ccc(C2C=C(c3ccc(Cl)cc3)N=C3SC=CN32)c(Br)c1` (stereo not given) it is 55.9% (inactive). For the molecule `CCc1nn2c(-c3ccccc3)c(-c3cc(OC)c(OC)c(OC)c3)nc2s1`, the growth is 88.2% (inactive).

As for `CCc1ccc(-c2nnc(COc3ccc(-c4nc5cc(Cl)c(Cl)cc5[nH]4)cc3OC)o2)cc1`, the growth is 43.3% (inactive). Next, `O=C(NCc1cn(Cc2cccc(Oc3ccccc3)c2)nn1)c1cccnc1Nc1ccccc1`: 45.1% (inactive); `CC(C)c1[nH]nc2c(NCc3ccc(-c4ccccn4)cc3)nc(SCCN)nc12`: -18.5% (active); `Cc1nc2sccn2c1-c1csc(Nc2cccc(Cl)c2C)n1`: 61.4% (inactive). The figure for `COc1cc(C)c2sc3ccccc3c(=O)c2c1NCCN(C)C` is 26.4% (inactive); for `COc1cc(C2C(C#N)=C(c3c[nH]c4ccccc34)Nc3nc(N)[nH]c(=O)c32)cc(OC)c1OC` (stereo not given) it is 52% (inactive); for `CCOC(=O)c1cc(-c2ccccc2)nc(N)n1` it is 101% (inactive). Consider `COc1ccc(OC)c([N+](=O)[O-])c1C=O`, for which the growth is 83.4% (inactive). The figure for `CCN(CC)CCCOC(=O)Nc1ccccc1Cl` is 97.6% (inactive); for `N#C/C(=C/c1cc([N+](=O)[O-])ccc1Cl)C(N)=O` it is 68.8% (inactive). The figure for `N#CCC1CCCC1` is 97.2% (inactive); for `C#CCNCCN1C(=O)c2ccc3c4c(ccc(c24)C1=O)C(=O)N(CCNCC#C)C3=O` it is -3.21% (active). The figure for `Fc1cc(-c2ncc(-c3cc(F)c(F)c(F)c3)c(NC3CCCCCC3)n2)cc(F)c1F` is 102% (inactive); for `CC(=O)Nc1nc(C)c(C(=O)NNC=O)s1` it is 104% (inactive); for `Nc1cc(O)cc(O)c1` it is 95% (inactive). For `Cc1ccc(S(=O)(=O)Nc2cccc3[nH]c(C(F)(F)F)nc23)cc1`, the growth was 41.4% (inactive). With `CC1(CO)CCCC12OCCO2` (stereo not given), the growth was 104% (inactive). Next, `CNC(=O)c1cc(Oc2ccc(NC(=O)Nc3ccc(Cl)c(OC(C)C)c3)c(F)c2)ccn1`: 45.2% (inactive). The figure for `Cc1cc(C)c2c(Nc3ncnc4c3sc3nc(C)cc(C)c34)n[nH]c2n1` is 95.5% (inactive).
